Assay outcomes deposited in PubChem by several laboratories.
eIF4E 4G PPI: eIF4E/eIF4G interaction inhibition in translation initiation; 0.37% of 220,000 active; inhibition, % at 21.7 µM; P63073+Q04637; TR-FRET eIF4E-eIF4GI(517-606) binding, 2 h;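 active = inhibition above about 30%, limit read from the data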;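 also: 0% = full FRET control wells and 100% = background wells lacking eIF4GI fragment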
PERK inhibitor: blocks human PERK kinase; Q9NZJ5; CHO PERK-DD fusion, SEAP luminescence translation reporter; inhibition, % at 5.6 µM; 0.17% of 220,000 active;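 active = inhibition above the mean inhibition of all tested compounds plus 3 SD, set separately per screening campaign, cut at about 2.9% in these data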;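 also: PERK kinase domain activated by AP20187 dimerizer at 100 nM; 0% = DMSO with dimerizer and 100% = rapamycin at 8.4 µM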
PABP1 MLLE inh: blocks PAM2 peptide binding to the PABP1 MLLE domain; 0.36% of 360,000 active; P11940; GST-MLLE / FITC-PAM2 fluorescence polarization; inhibition, % at 20 µM; AID 588489; in the data active = inhibition above about 35%, passing the limit was not always enough;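 also: plate controls were DMSO wells with GST-MLLE for no effect and wells lacking GST-MLLE protein for full effect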
PABP FP inh: PABP-poly(A) binding inhibition | calls only at 35 µM | 1% of 290,000 active | PABP-poly(A) RNA binding, fluorescence polarization;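 also: calls also rest on retests at 20 µM and on dose response follow-up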
eIF4H inh: inhibitors of RNA binding by human eIF4H; Q15056; eIF4H fluorescence polarization binding assay; inhibition, % at 35 µM; 0.94% of 290,000 active;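 also: calls also rest on retests at 20 µM and on dose response follow-up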
The depositor's hits bear a star; i = inactive; ? = inconclusive; nt = not tested or not shown; + = active, no number; [ ] = remark or other dose. Only some compounds are listed: those with a hit (about 1.6% of all), similar ones and a draw of the others. Unless noted, no rule for the calls is given here.

SMILES	eIF4E 4G PPI	PERK inhibitor	PABP1 MLLE inh	PABP FP inh	eIF4H inh
O=C1CCCN1CC1CCCN(Cc2nc(COc3ccccc3)no2)C1 (centres undefined)	0.3	0.0	7.2	i	-7.4
O=C1NN(CCO)C(=S)Nc2ccccc21	nt	nt	35.8*	nt	nt
CC(=O)c1ccc(NC(=S)Nc2ccc(Br)c(Cl)c2)cc1	0.2	0.8	43.5*	i	-9.5
C/C(=N/N=C(\C)c1ccccc1O)c1ccccc1O	nt	nt	-11.7	+	85.9
CC1OC(Oc2c(-c3cc(O)c(O)c(O)c3)oc3cc(O)cc(O)c3c2=O)C(O)C(O)C1O (centres undefined)	-2.4	2.3	-18.1	i	36.9
CCOc1ccc2nc(NCCNC(=S)NCCCN(C)C)c(C#N)cc2c1	-1.6	3.0*	-10.9	i	25.7
Cc1oc2c(C)c(O)ccc2c(=O)c1-c1nncn1-c1ccccc1	-4.3	-0.5	-48.5	+	?
Cc1c(NC(=O)CC(C)C)c(=O)n(-c2ccccc2)n1C	2.3	0.5	0.7	+	-1.4
O=C(CN1CCN(Cc2ccccc2Cl)CC1)N/N=C/C=C/c1ccco1	-1.0	-0.1	-14.1	i	0.8
COc1ccc(CCn2c(-c3ccco3)nc3nc4ccccc4nc32)cc1	-3.3	0.1	-45.8	+	66.9*
CC1CC(C)CN(C(=O)CCc2ccccc2)C1 (centres undefined)	-1.0	0.1	1.3	i	+
Nc1c(C(=O)Nc2ccccc2)sc2nc(-c3ccco3)ccc12	2.5	1.0	-16.2	+	75.3*
O=C(NC(=S)Nc1ccc2c(c1)OCCO2)c1ccccc1	2.8	-1.6	38.3*	i	0.2
O=C(O)c1ccc(N/N=C/c2cc3c(cc2[N+](=O)[O-])OCO3)cc1	2.1	0.3	25.8	nt	nt
CO[C@H]1C[C@@H]2CC[C@@H](C)[C@@](O)(O2)C(=O)C(=O)N2CCCC[C@H]2C(=O)O[C@H]([C@H](C)C[C@@H]2CC[C@@H](O)[C@H](OC)C2)CC(=O)[C@H](C)C=C(C)[C@@H](O)[C@@H](OC)C(=O)[C@H](C)C[C@H](C)C=CC=CC=C1C	-22.4	nt	nt	i	-1.9
Cc1cccn2c(=O)c3cc(S(=O)(=O)c4ccccc4)c(=N)n(Cc4ccco4)c3nc12	15.0	0.2	8.9	i	86.0
CCC(Sc1nc(-c2ccccc2)cc(=O)[nH]1)C(=O)O (centres undefined)	2.5	3.0*	5.7	i	5.6
O=C(Nc1nnc(SCc2ccc(F)cc2)s1)c1ccc2ncsc2c1	54.4*	1.2	-12.6	i	-15.0
CCOC(=O)N1CC=C2C(C#N)=C(N)C(C#N)(C#N)[C@H](c3cccs3)C2C1 (some centres undefined)	1.5	-1.1	16.8	i	?
CC(O)/C=C/c1cccc[n+]1C (centres undefined)	-10.9	0.2	-117.3	+	14.1
Cc1cccc(NC(=O)CC2SC(=O)N(c3ccccc3)C2=O)c1 (centres undefined)	-4.6	1.9	30.6	i	-15.4
Cn1cccc1C(=O)OCC(=O)Nc1sccc1C#N	nt	nt	-33.3	nt	nt
COc1cccc(CNC(=O)CCCc2c[nH]c3ccccc23)c1	nt	nt	1.4	i	-3.3
Oc1ccc(/C=N/Nc2ccc(Cl)nn2)c(O)c1O	nt	nt	39.6	+	79.9*
O=C(CN1CCOCC1)NN=C1CCCCCCCCCCC1	4.3	1.2	4.3	+	+
SMILES	eIF4E 4G PPI	PERK inhibitor	PABP1 MLLE inh	PABP FP inh	eIF4H inh
CCOC(=O)c1ccc(N2C(=O)CC(Sc3ncccn3)C2=O)cc1 (centres undefined)	nt	nt	41.1*	i	-1.6
O=C(NCC1CCCO1)C(c1cccs1)N(Cc1ccccc1)C(=O)c1ccc(-c2ccccc2)[nH]1 (centres undefined)	3.3	-1.6	-19.7	i	-11.1
COCCNC(=O)COc1ccc(C)cc1C(=O)c1cc(C#N)c(=O)n(C2CC2)c1	5.1	0.6	-12.8	+	+
CC[C@H](C)C(N)c1cn(C(CCCN=C(N)N)C(=O)N2CCNCC2)nn1 (some centres undefined)	nt	nt	4.2	nt	nt
CCC(SCC(=O)OC)C(=O)Nc1nnc(C(C)C)s1 (centres undefined)	-5.3	1.0	39.4*	i	-3.1
COc1ccccc1OCCN1C(=O)S/C(=C\c2ccco2)C1=O	6.1	0.0	-0.4	i	-13.4
O=C(NNC(=O)C1C2CCC(C2)C1C(=O)O)c1ccc(Br)o1 (centres undefined)	-5.8	0.9	nt	+	-2.5
CC1(C)S/C(=N/N=C/c2ccco2)NC1=O	-0.8	1.1	-21.1	+	?
CCCCCCCCCCCCOC(=O)C[N+](C)(C)C	-0.1	3.2*	nt	i	0.0
CC(Oc1ccccc1)C(=O)Nc1ccc(S(=O)(=O)N2CCN(C)CC2)cc1 (centres undefined)	nt	nt	-4.3	nt	nt
C=CCn1c(SCc2cc(=O)n3ccsc3n2)nnc1C1CCCCC1	-3.0	-1.0	-32.2	+	72.9*
CCCCNC(=O)c1sc(=S)n(-c2ccccc2OC)c1N	6.5	0.0	45.1*	i	2.3
N#Cc1ccc(CN2CCN(C(=O)Cn3nc(C(N)=O)c4ccccc4c3=O)CC2)cc1	nt	nt	-64.9	i	-4.1
COc1ccc(N(Cc2cc(=O)[nH]c3ccccc23)C(=O)CCl)cc1	nt	nt	-7.0	i	4.9
O=C1C(Cl)=C(N2CCOCC2)C(=O)N1CCc1ccccc1	6.2	0.1	-5.3	i	0.8
O=C1NC(=S)SC1=Cc1cccs1	nt	nt	5.5	nt	nt
Cc1nnc(NC(=O)CSc2nc(C(C)C)nc3ccccc23)s1	nt	0.2	37.3*	i	-3.9
Cc1cc(OCC(=O)NC(Cc2c[nH]c3ccc(O)cc23)C(=O)O)c2c(C)c(C)c(=O)oc2c1 (centres undefined)	nt	nt	6.2	i	41.4
Cc1ccc(C)c(NC(=S)NCCN(C2CCCCC2)C2CCCC2)c1	96.6*	-0.3	17.9	i	0.0
O=C(O)/C=C\C(=O)Nc1ccccc1C(=O)N1CCC(O)(c2ccc(Cl)cc2)CC1	nt	nt	3.4	nt	nt
CN(C)c1ccc(/C=N/N=C(N)N)cc1[N+](=O)[O-]	-3.2	-0.3	-32.7	i	-9.5
Cc1cccc(NC(=O)CCS(=O)(=O)c2ccc(Br)cc2)c1	nt	nt	14.2	i	5.6
CCN1C(=O)C2C(C1=O)N1C(c3ccccc3)C3C(=O)N(CC)C(=O)C3N1C2c1ccccc1 (centres undefined)	-13.8	-1.6	-3.9	i	4.2
O=c1cc(-c2ccccc2)[nH]c2ccccc12	48.5*[fluorescence artefact?]	-0.4	-1.1	i	-2.9
CC(S(=O)(=O)c1ccccc1)S(=O)(=O)c1ccccc1	nt	nt	0.6	nt	nt
NC(=O)c1ccsc1NC(=O)COC(=O)c1c(F)cccc1Cl	nt	nt	-2.8	nt	nt
CC(C)(C)OC(=O)C[C@@H]1C/C=C\C[C@H](CC(=O)N[C@@H](CO)Cc2ccccc2)C(=O)N[C@H](C(C)(C)C)COC1=O	nt	nt	-4.5	nt	nt
